M1 ag – M1 muscarinic receptor agonists, primary screen, CHO-M1 cells, Fluo-4 calcium, agonist mode. Muscarinic acetylcholine receptor M1. 3% of 64,000 active. AID 626, 2007. Fluo-4 calcium fluorescence; active compounds read high. B-score at 10 µM;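 active = fluorescence rise, raw or as B-score row- and column-corrected plate score, outside the 99.7% band of its plate's samples, either direction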
M1 antagonist – antagonists of rat M1 muscarinic receptor. Muscarinic acetylcholine receptor M1 (Rattus norvegicus), P08482. CHO-M1 cells, Fluo-4 calcium, ACh EC80 antagonist mode; active compounds read low. B-score at 10 µM. 3.4% of 64,000 active. AID 628, 2007;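 active = calcium fluorescence response, raw or row-and-column corrected B-score, differing from the plate sample mean either way at a set confidence level, mostly lower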
Target sequence (P08482 whole entry, looked up): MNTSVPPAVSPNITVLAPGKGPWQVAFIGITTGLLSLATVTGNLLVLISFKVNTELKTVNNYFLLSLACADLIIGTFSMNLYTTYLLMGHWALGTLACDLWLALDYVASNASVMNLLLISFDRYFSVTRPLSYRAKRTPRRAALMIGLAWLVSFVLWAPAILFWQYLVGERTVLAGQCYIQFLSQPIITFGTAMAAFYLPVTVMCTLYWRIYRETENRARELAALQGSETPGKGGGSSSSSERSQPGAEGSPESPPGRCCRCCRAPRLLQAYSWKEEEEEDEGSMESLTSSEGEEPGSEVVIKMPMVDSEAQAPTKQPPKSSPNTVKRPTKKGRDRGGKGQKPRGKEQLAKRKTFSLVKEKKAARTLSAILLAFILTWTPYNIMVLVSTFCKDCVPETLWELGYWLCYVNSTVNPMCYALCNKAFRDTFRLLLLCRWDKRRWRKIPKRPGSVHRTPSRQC
BAP1 inh – inhibitors of BAP1 deubiquitinase, primary screen, biochemical, Ub-AMC fluorescence, kinetic. recombinant BAP1, Ub-AMC hydrolysis fluorescence kinetic; active compounds read low. calls only at 20 µM. 0.48% of 72,000 active. AID 436, 2006;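 active = activity remaining at or below 50% of control, provided the compound also passes the data quality filters; inactive = the rest, including low values that fail the filters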
WNV protease inh – inhibitors of WNV NS2B-NS3 protease, primary screen, biochemical, fluorogenic substrate; Genome polyprotein (West Nile virus), P06935; fluorogenic substrate Ex360/Em465; active compounds read low; z-score (no concentration beside the values); 0.18% of 65,000 active; in the data active = z-score below about -3
Fluor 339 460 – intrinsic fluorescence of library compounds, ex339/em460 – biochemical, MLSMR library, data from DPM-DC assay, artefact control, profiling panel. compound autofluorescence, ex339/em460 nm, NADH buffer; active compounds read high; 1 = no-compound wells, NADH background. fluorescence fold increase at 10 µM. 5.5% of 65,000 active. AID 709, 2007;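 active = at 10 µM, mean starting fluorescence two-fold or more over control wells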;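 also: signal is the first read of a kinetic run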
Abs 340nm – compound light absorbance at 340 nm, profiling panel, artefact control, biochemical, MLSMR library, data from PS, PMK, MK assays. compound absorbance at 340 nm, fold over control. fold change at 10 µM. 65,000 tested, under 10 active;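 active = at 10 µM dose, initial 340 nm absorbance at least 2 fold that of control wells; inactive = change under 2 fold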;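 also: initial absorbance extrapolated from kinetic A340 decline of NADH oxidation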
Each line names hits and unclear results; the compound was inactive in the other large screens. Only some compounds are listed: those with a hit (about 9.7% of all), similar ones and a draw of the others.

CCOC(=O)C(CC)Sc1nc(-c2ccc(OC)cc2)nc2c1c(=O)n(C)c(=O)n2C (stereo not given)	Fluor 339 460 5 (not shown: BAP1 inh)
CCc1cc(=O)oc2cc(OCc3nn[nH]n3)ccc12	Fluor 339 460 3 (not shown: BAP1 inh)
N#CC(c1nc2ccccc2nc1N1CCCCC1)S(=O)(=O)c1ccc(Cl)cc1 (stereo not given)	BAP1 inh active
Cc1cccc(C)c1NC(=O)CSc1nnc(-c2ccoc2C)n1CCc1ccccc1	none
O=C(Nc1ccc2nn(-c3ccc(Cl)cc3)nc2c1)c1ccc([N+](=O)[O-])cc1Cl	none (no result: M1 ag, M1 antagonist, WNV protease inh, Fluor 339 460, Abs 340nm)
COc1ccc(-c2cc3nc(C4CCN(C(=O)OC(C)(C)C)CC4)c(C(=O)O)cn3n2)cc1	Fluor 339 460 2.7
CCOc1ccc(-c2nnc(NC(=O)c3ccc(OCC(C)C)c(OC)c3)o2)cc1	Fluor 339 460 4.9 (not shown: BAP1 inh)
CS(=O)(=O)c1nc(-c2ccco2)cc(C(F)(F)F)n1	none (no result: BAP1 inh)
COC(=O)c1cc(NC2c3ccccc3C(=O)N2c2cccnc2)cc(C(=O)OC)c1 (stereo not given)	none
CCC(c1ccccc1)c1nnc(N)s1 (stereo not given)	none (no result: M1 ag, M1 antagonist, WNV protease inh, Fluor 339 460, Abs 340nm)
Fc1ccc(-c2cnc[nH]2)cc1	M1 antagonist 1.9
CCc1cc(=O)oc2c(C)c(O)c(CN3CCCCC3)cc12	Fluor 339 460 3.9
CCCCNC(=O)C(C#N)c1nc2ccccc2nc1N1CCN(c2ccccc2F)CC1 (stereo not given)	M1 ag 36 (not shown: BAP1 inh)
Cc1ccc(CSc2nc3c(c(=O)[nH]2)C(c2ccncc2)C2=C(CCCC2=O)N3)cc1 (stereo not given)	Fluor 339 460 2.4
CC1(C)Cc2c(C#N)c(NC3CCCCC3)nc(-c3ccco3)c2CO1	Fluor 339 460 2.2
COc1ccc(-c2cc(C(=O)O)[nH]n2)cc1OC	none
CC12CCC(C(=O)N3CCCCC3)(OC1=O)C2(C)C (stereo not given)	none (no result: M1 ag, M1 antagonist, WNV protease inh, Fluor 339 460, Abs 340nm)
C=CCOC(=O)C1=C(C)NC2=C(C(=O)CCC2)C1c1ccccc1OCCCC (stereo not given)	none (no result: M1 ag, M1 antagonist, WNV protease inh, Fluor 339 460, Abs 340nm)
O=C1c2ccc(-c3nc4ccccc4o3)cc2C(=O)N1Cc1cccnc1	Fluor 339 460 2.1
NC(=O)c1ccccc1NS(=O)(=O)Cc1ccccc1	Fluor 339 460 2.1 (not shown: BAP1 inh)
O=C1CC(c2ccco2)CC(O)=C1C=NCCN1CCNCC1 (stereo not given)	none
CCCn1c(=NC(C)=O)c(C#N)cc2c(=O)n3cccc(C)c3nc21	Fluor 339 460 2.9
CC1(C)Cc2c(C#N)c(N3CCN(C(=O)c4ccco4)CC3)nc(Cc3ccccc3)c2CO1	Fluor 339 460 2.2 (not shown: BAP1 inh)
CCSCCOC(=O)C1=C(C)NC2=C(C(=O)CC(C)(C)C2)C1c1ccccc1F (stereo not given)	none (no result: M1 ag, M1 antagonist, WNV protease inh, Fluor 339 460, Abs 340nm)
Cc1ccccc1-n1nc2c(c1NC(=O)COc1ccccc1)CSC2	none (no result: M1 ag, M1 antagonist, WNV protease inh, Fluor 339 460, Abs 340nm)
Cc1cccn2c(=O)c3cc(C#N)c(=O)n(Cc4cccnc4)c3nc12	Fluor 339 460 3.8 (not shown: M1 ag, M1 antagonist, BAP1 inh)
CCOc1ccccc1C(=O)Nc1ccccn1	none (no result: M1 ag, M1 antagonist, WNV protease inh, Fluor 339 460, Abs 340nm)
CCn1c(=O)c(C2=NS(=O)(=O)c3ccccc3N2)c(O)c2ccccc21	Fluor 339 460 2.5
COc1cccc(-c2nnc(Nc3nc4c(F)cccc4s3)o2)c1	Fluor 339 460 4.9 (not shown: BAP1 inh)
CS(=O)(=O)N(CC(=O)NCc1ccco1)c1ccccc1Br	none (no result: M1 ag, M1 antagonist, WNV protease inh, Fluor 339 460, Abs 340nm)
COc1ccc(-c2c(C)oc3c(CN4CCN(C)CC4)c(O)ccc3c2=O)cc1	Fluor 339 460 2.2 (not shown: BAP1 inh)
NC(=O)c1sc2nc(N3CCCCC3)c3c(c2c1N)CCCC3	Fluor 339 460 2.5
CCc1nnc2sc(-c3ccc(NC(=O)c4ccco4)cc3)nn12	none
O=C(Nc1c[nH]c(=O)[nH]c1=O)c1ccc2c(c1)C(=O)N(C1CCCCC1)C2=O	none (no result: M1 ag, M1 antagonist, WNV protease inh, Fluor 339 460, Abs 340nm)
O=C(Nc1ccccc1F)N(CCCN1CCOCC1)Cc1cc2cc3c(cc2[nH]c1=O)OCCO3	Fluor 339 460 3.8 (not shown: BAP1 inh)
CCOC(=O)C(C)Sc1nc(-c2ccc(OC)cc2)nc2c1c(=O)n(C)c(=O)n2C (stereo not given)	Fluor 339 460 2.2 (not shown: BAP1 inh)
Cc1ccc(-c2cc(C(=O)NCc3ccco3)c3ccccc3n2)o1	Fluor 339 460 4.9
Nc1c(C(=O)OCC2CCCO2)c2nc3ccccc3nc2n1C1CCCC1 (stereo not given)	Fluor 339 460 3.8
O=C1C(C=Nc2ccccc2O)=C(O)c2ccccc21	none
c1ccc(Cc2nnc3sc(-c4ccc5c(c4)OCO5)nn23)cc1	Fluor 339 460 3.5 (not shown: BAP1 inh)
CCOC(=O)C1Cc2cc3c(cc2C1=O)CC(C(=O)OCC)C3=O (stereo not given)	Fluor 339 460 3.7 (not shown: BAP1 inh)
O=C(O)c1c2c(nc3ccc(S(=O)(=O)N4CCC(C(=O)NC5CCCC5)CC4)cc13)CCCCC2	M1 ag -2.3
CCN1C(=O)/C(=C\N2CCCc3ccccc32)SC1=S	none
CCOC(=O)c1c(NC(=O)CN2C(=O)c3ccccc3C2=O)sc2c1CCC2	none (no result: M1 ag, M1 antagonist, WNV protease inh, Fluor 339 460, Abs 340nm)
Cc1ccc(S(=O)(=O)c2cc3c(=O)n4cc(C)ccc4nc3n(CC3CCCO3)c2=N)cc1 (stereo not given)	Fluor 339 460 2.1
O=C(CN1C(=O)CCC1=O)Nc1nc(-c2nc3ccccc3s2)cs1	Fluor 339 460 2.1
Cc1nc(N2CCN(C(=O)c3ccc(Cl)cc3)CC2)c(C#N)c2c1COC(C)(C)C2	Fluor 339 460 2.3
CC(=O)N1CCC2(CC1)CC(=O)c1cc(OCC(=O)NCc3ccco3)ccc1O2	Fluor 339 460 3.4 (not shown: BAP1 inh)
CC1(C)Oc2ccc3ccc(=O)oc3c2-c2cn[nH]c21	none
O=C(CCCn1c(=O)[nH]c2ccccc2c1=O)NC1CCCCCC1	none
CCOc1ccc2nc(SCC(=O)N3CCCCCC3)c(C#N)cc2c1	none
CCOC(=O)N1CCC(N2Cc3cccc(C(=O)NCc4ccc(OC)cc4)c3C2=O)CC1	none (no result: M1 ag, M1 antagonist)
CCN(CC)C(=O)CSc1nnc(-c2ccccc2)n1N	M1 antagonist 2.4 (no result: BAP1 inh)
Cc1cc(C)cc(C2CC(C)(O)CC(c3cc(C)cc(C)c3)S2)c1 (stereo not given)	none (no result: M1 ag, M1 antagonist, WNV protease inh, Fluor 339 460, Abs 340nm)
CCCCN(C(=O)NC(=O)C1=C(N2CCOCC2)/C(=C/c2ccccc2)CC1)S(C)(=O)=O	Fluor 339 460 2.1 (no result: BAP1 inh)
COc1ccc(OC)c(NC(=O)Cn2cc(C(=O)c3ccco3)c3ccccc32)c1	none (not shown: BAP1 inh)
Cc1cc(N)n2ncc(-c3cccc(Br)c3)c2n1	Fluor 339 460 2.2
O=C(CCCn1c(=O)c2sccc2n(Cc2cc(=O)n3ccccc3n2)c1=O)NCc1ccco1	none
Cc1ccc2nc3c(c(N)c2c1)CCN3c1ccccc1	Fluor 339 460 3.7
COCCN(CCOC)C(=O)c1c[nH]c2ccc(S(=O)(=O)N(C)c3ccc(F)cc3)cc2c1=O	Fluor 339 460 2.3 (not shown: BAP1 inh)
Fc1cc2nc(-c3ccncc3)[nH]c2cc1F	Fluor 339 460 2.2 (no result: BAP1 inh)
O=C(CN1CCOCCOCCN(CC(=O)Nc2ccccc2)CCOCC1)Nc1ccccc1	none
CCOC(=O)N1CCN(CCC(=O)c2ccc(Cl)cc2)CC1	M1 ag 3.4, M1 antagonist -0.81
O=c1oc2ccc([N+](=O)[O-])cc2cc1-c1csc(Nc2ccccc2F)n1	none (no result: M1 ag, M1 antagonist, WNV protease inh, Fluor 339 460, Abs 340nm)
O=C(CN1CCN(Cc2ccc3c(c2)OCO3)CC1)N1CCc2[nH]c3ccccc3c2C1	none

From PubChem BioAssay
